Test results from PubChem BioAssay (NCI).
Where “and” joins values, the source holds several entries; their conditions need not be identical. Equal entries are not always repeated. The panel holds about 83,000 compounds, 20% with a hit somewhere; the sample as a whole holds those more often.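 Interpretation: 100, growth as untreated; towards 0, rising growth inhibition; 0, no net growth; 0 to -100, cell death. Compounds scoring below 10 were considered active.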 A number with no mark means an inactive call.

system: EKVX NSCLC; experiment: NCI-60 one-dose screen, 48 h (100 = growth as untreated, 0 = no growth, -100 = all killed); conditions: 10 µM unless noted
Method: Growth inhibition of the EKVX human Non-Small Cell Lung tumor cell line is measured as a screen for anti-cancer activity. Cells are grown in 96 well plates and exposed to the test compound for 48 hours. Compounds are tested at a single concentration, which is 10^-5 M for most compounds. The reported endpoint is percent growth (GI% or GIPRCNT), where numbers from 0 - 100% represent growth inhibition, and numbers from -100% - 0 represent cell death. For example, a value of 40 represents 60% growth inhibition. A value of 0 means no net growth occurred over the course of the experiment. A value of -40 indicates 40% of cells at the beginning of the experiment died by the end of the experiment. A value of -100 means all cells are dead at the end of the experiment.
NCI-60 Human Tumor Cell Lines Screen was performed using the standard one-dose NCI protocol, which is described in more detail at https://dtp.cancer.gov/discovery_development/nci-60/default.htm.
Compounds with GIPRCNT values below 10 were considered active. Activity score was based on GIPRCNT using the following formula: […]
Score is 0 for GIPRCNT values of 100 or above, 50 for GIPRCNT values of 0, and 100 for GIPRCNT values of -100.

| Structure (SMILES) | growth |
| --- | --- |
| O=[N+]([O-])c1ccc(NC2CCCCC2)nc1 | 101% and 106% |
| Cc1cccc(Cl)c1N | 122% |
| NCCSSC/C=C\CSSCCN | 123% |
| N=C(N=C(N)N)N1CCOCC1 | 103% and 105% |
| COc1ccc(C(=O)C(O)c2ccc(OC)cc2)cc1 (stereo not given) | 107% and 110% |
| COC(=O)c1nc(=S)[nH]c(C(=O)OC)c1C(=O)c1ccccc1 | 107% |
| CCC/C(=N/NC(N)=O)c1ccco1 | 89.7% |
| Cc1ccc(N)cc1S(=O)(=O)O | 109% and 105% |
| N=c1sc2ccccc2n1CC(=O)O | 104% |
| CCCCCCC(C)CC1=C(O)c2ccccc2C(=O)C1=O (stereo not given) | 62% |
| CC1=CC(=O)c2cccc(NC3=NCCO3)c21 | 98.9% |
| CC(C)(C)OC(=O)c1ccc(NCc2cc(O)ccc2O)cc1 | 50.1% |
| N#CC(=S)Nc1ccc(Cl)c(Cl)c1 | 10.9% |
| O=C(c1ccncc1)c1c(Cc2ccccc2)ccc2ccccc12 | 66.5% |
| O=C(N=C1C(=O)C2(CCCCC2)C2(N=C(c3ccccc3)OC2=O)C12CCCCC2)c1ccccc1 (stereo not given) | 70.5% |
| CCOC(=N)c1ccc(C(=N)OCC)cc1 | 90.2% |
| OCc1ccccc1F | 110% |
| COC(=O)CCOc1ccccc1 | 96.6% |
| CC(C)(C)C1=CC(=O)C(C(C)(C)C)=CC1=O | 97.6% and 108% |
| CC(CN(C)C)CN1c2ccccc2Sc2ccccc21 (stereo not given) | 83% and 104% and 73.8% |

| Structure (SMILES) | growth |
| --- | --- |
| O=C1C=CC(n2cc(F)c(=O)[nH]c2=O)O1 (stereo not given) | 93.3% |
| Cc1cc(Cl)nc(Nc2ccccc2)n1 | 93.8% |
| COc1cc(NCCCCCNC(C)C)c2ncccc2c1 | 95.5% and 105% |
| Cn1c(-c2ccccc2)cc(=O)cc1-c1ccccc1 | 121% |
| COC1C(OC(N)=O)C(O)C(Oc2ccc3c(O)c(NC(=O)c4ccc(O)c(CC=C(C)C)c4)c(=O)oc3c2C)OC1(C)C (stereo not given) | 109% |
| CC(C)(C)OC(=O)CC1(O)CCCCC1 | 102% |
| C/C=C(/C(=O)NC(N)=O)C(C)C | 112% |
| O=C1c2ccccc2CN1c1ccccc1 | 113% |
| CC(=O)Nc1ccc(OC(C)=O)cc1 | 49.5% and 99.5% |
| Cc1cc2nc3ccc(=[N+](C)C)cc-3sc2cc1N | 38.7% and 24.3% |
| C/C(CC(C)C)=N/NC(N)=S | 59.6% |
| CC(C)(C)C1CCC(=NO)CC1 (stereo not given) | 102% |
| Nc1nc(=S)c2[nH]cnc2[nH]1 | 44.6% and 36.6% |
| COc1ccc(CCl)c(C)c1OC | 104% |
| O=C(O)C1CSCN1 (stereo not given) | 102% and 101% |
| CCCC(=O)Oc1ccc2ccccc2c1 | 101% |
| CCN(CC)CCO/N=C1\CC(c2ccc(OC)c(OC)c2)Oc2ccccc21 (stereo not given) | 96.3% |
| Clc1ccc2sc(-c3ccccc3)nc2c1 | 88.1% |
| CN1C2C=CC(=O)C1C1C(=O)N(c3ccccc3)C(=O)C12 (stereo not given) | 106% |
| CCOCCC(=O)O | 98.8% |
